Among the test systems are SR leukemia; RPMI-8226 leukemia; OVCAR-8 ovarian; OVCAR-5 ovarian; OVCAR-4 ovarian; SK-OV-3 ovarian; IGROV1 ovarian; OVCAR-3 ovarian; HS 578T breast; NCI/ADR-RES ovarian; T-47D breast; BT-549 breast; MDA-MB-435 melanoma; SW-620 colon; MCF7 breast; HCT-116 colon; HCC-2998 colon; KM12 colon.
What all share (assay): NCI-60 one-dose screen, 48 h (100 = growth as untreated, 0 = no growth, -100 = all killed)
Holding throughout (details): 10 µM unless noted

Results on twelve compounds are retold here after PubChem BioAssay (NCI).

Each structure is given as a SMILES string. The panel holds about 83,000 compounds, 20% with a hit somewhere; the sample as a whole holds those more often.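 Values shown are percent growth following 48 h exposure of cells in 96-well plates to a single concentration of compound; below 10 was considered active.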 A number with no mark means an inactive call. Calls of active or inactive are those of the source.

Take `O=C(c1cccc(F)c1)n1ccc2cc(NC(=S)Nc3cccnc3)ccc21`: the growth in the assay on SR leukemia is 81.6%; in the assay on RPMI-8226 leukemia, 99.3%; in the assay on OVCAR-8 ovarian, 102%; in the assay with OVCAR-5 ovarian, 101%; in the assay on OVCAR-4 ovarian, 103%; in the assay with SK-OV-3 ovarian it was 105%. The growth in the assay on IGROV1 ovarian was 97.4%; with OVCAR-3 ovarian, 107%; in the assay with HS 578T breast, 94.4%; in the assay with NCI/ADR-RES ovarian, 105%; in the assay on T-47D breast it was 93.7%; in the assay with BT-549 breast, 97.6%. For the same compound, the growth is 99% in the assay on MDA-MB-435 melanoma; 93.8% in the assay on SW-620 colon; 85.7% in the assay with MCF7 breast; 105% in the assay on HCT-116 colon; 99.7% in the assay on HCC-2998 colon; 97.9% in the assay with KM12 colon.

For the compound `O=C(/C=C/c1cccc(O)c1)c1ccc(O)cc1`, the growth in the assay with SR leukemia was 13%; in the assay with RPMI-8226 leukemia it was 18.7%; in the assay with OVCAR-8 ovarian, 83.7%; in the assay on OVCAR-5 ovarian, 91.4%; in the assay with OVCAR-4 ovarian, 96.2%; in the assay on SK-OV-3 ovarian, 112%. The growth in the assay with IGROV1 ovarian is 80.2%; in the assay with OVCAR-3 ovarian, 14.3%; in the assay with HS 578T breast, 101%; with NCI/ADR-RES ovarian it was 71.4%; with T-47D breast, 62.6%; with BT-549 breast it was 86.5%. The growth in the assay on MDA-MB-435 melanoma is 65.5%; with SW-620 colon, 49.2%; in the assay with MCF7 breast it was 37.3%; with HCT-116 colon it was 33.8%; in the assay with HCC-2998 colon it was 110%; with KM12 colon it was 33.4%.

Take `O=C(NCCCNc1cc(-c2cn(-c3ccccc3)nc2-c2cccc(O)c2)ccn1)Nc1cc(C(F)(F)F)cc(C(F)(F)F)c1`: the growth in the assay with SR leukemia is 53.9%; with RPMI-8226 leukemia, 43.9%; with OVCAR-8 ovarian, 75.7%; in the assay with OVCAR-5 ovarian it was 88.8%; with OVCAR-4 ovarian, 66.9%; in the assay on SK-OV-3 ovarian, 89.3%. For the same compound, the growth is 64% with IGROV1 ovarian; 86.5% with OVCAR-3 ovarian; 57.3% with HS 578T breast; 69.7% in the assay with NCI/ADR-RES ovarian; 77.5% with T-47D breast; 84.9% with BT-549 breast. The growth is 75.3% in the assay on MDA-MB-435 melanoma; 94.2% with SW-620 colon; 59.1% with MCF7 breast; 51.2% in the assay with HCT-116 colon; 66.8% in the assay with HCC-2998 colon; 58.1% in the assay on KM12 colon.

In the case of `Cc1cc2nc(C(Cl)Cl)nc(-c3ccco3)n2n1`, the growth in the assay on SR leukemia is 86.8%; in the assay with RPMI-8226 leukemia it was 44.3%; in the assay with OVCAR-8 ovarian it was 80.5%; with OVCAR-5 ovarian, 75.8%; in the assay with OVCAR-4 ovarian, 79.5%; in the assay with SK-OV-3 ovarian, 93.3%. The growth in the assay with IGROV1 ovarian was 91.1%; with OVCAR-3 ovarian it was 22.4%; in the assay with HS 578T breast it was 94%; with NCI/ADR-RES ovarian it was 62.6%; with T-47D breast, 79.2%; in the assay with BT-549 breast, 93.3%. Besides, the growth is 89.4% in the assay with MDA-MB-435 melanoma; 54.1% in the assay with SW-620 colon; 46% in the assay on MCF7 breast; 74% with HCT-116 colon; 58.7% in the assay on HCC-2998 colon; 25.4% with KM12 colon.

On to `O=c1oc2ccc(-c3ccc(F)cc3F)cc2c(=O)n1-c1cccc(C(F)(F)F)c1`, for which the growth with SR leukemia was 18.4%; in the assay with RPMI-8226 leukemia, -12.9% (active); in the assay on OVCAR-8 ovarian, 12.4%; in the assay on OVCAR-5 ovarian, 10.4%; with OVCAR-4 ovarian, 13.4%; in the assay on SK-OV-3 ovarian it was 0.403% (active). Besides, the growth with IGROV1 ovarian is 8.17% (active); with OVCAR-3 ovarian, 10.9%; in the assay on HS 578T breast it was -4.83% (active); in the assay with NCI/ADR-RES ovarian, 4% (active); in the assay with T-47D breast it was 6.01% (active); in the assay on BT-549 breast, 3.66% (active). Further, the growth in the assay on MDA-MB-435 melanoma is 6.94% (active); in the assay on SW-620 colon it was 14.2%; with MCF7 breast, 2.43% (active); in the assay with HCT-116 colon it was 4.36% (active); in the assay on HCC-2998 colon it was 16.4%; in the assay on KM12 colon it was 6.11% (active).

Regarding `O=S(=O)(NCCCNc1nccc(-n2cnc3ccccc32)n1)c1ccc(F)cc1`, the growth in the assay with SR leukemia was 36.8%; in the assay with RPMI-8226 leukemia it was 57.7%; in the assay on OVCAR-8 ovarian, 62.5%; with OVCAR-5 ovarian it was 98.6%; with OVCAR-4 ovarian it was 44.2%; in the assay on SK-OV-3 ovarian it was 85.1%. Further, the growth in the assay with IGROV1 ovarian is 91.8%; in the assay on OVCAR-3 ovarian, 86.7%; in the assay with HS 578T breast, 82.4%; in the assay with NCI/ADR-RES ovarian it was 64.3%; with T-47D breast, 25.5%; in the assay with BT-549 breast, 34.9%. The growth was 64.6% in the assay on MDA-MB-435 melanoma; 96.2% with SW-620 colon; 63.7% with MCF7 breast; 58.7% with HCT-116 colon; 102% in the assay with HCC-2998 colon; 48.9% in the assay on KM12 colon.

`CS(=O)c1nccc(-c2c(-c3ccc(F)c(OCCc4ccc(F)cc4)c3)nc3sccn23)n1` (stereo not given): the growth in the assay on SR leukemia was -8.59% (active); with RPMI-8226 leukemia it was 18%; with OVCAR-8 ovarian, 66.6%; with OVCAR-5 ovarian, 103%; with OVCAR-4 ovarian, 82.1%; with SK-OV-3 ovarian, 105%. For the same compound, the growth is -40.4% (active) in the assay on IGROV1 ovarian; 88.7% in the assay with HS 578T breast; 105% in the assay with NCI/ADR-RES ovarian; -41.9% (active) with T-47D breast; 92.8% in the assay on BT-549 breast; 99.5% in the assay with MDA-MB-435 melanoma. In addition, the growth in the assay with SW-620 colon is -5.23% (active); in the assay on MCF7 breast it was -46.4% (active); in the assay on HCT-116 colon, -59.9% (active); in the assay with HCC-2998 colon, 17.8%; with KM12 colon, 78.3%.

For `Fc1ccccc1/C=C(/C1=NCCN1)n1cnc2ccccc21`, the growth with SR leukemia is 91.7%; with RPMI-8226 leukemia, 96.9%; in the assay on OVCAR-8 ovarian, 99.6%; in the assay with OVCAR-5 ovarian, 94.8%; in the assay on OVCAR-4 ovarian, 90.9%; with SK-OV-3 ovarian, 93.1%. Further, the growth was 95.6% in the assay with IGROV1 ovarian; 93.3% in the assay with HS 578T breast; 104% in the assay with NCI/ADR-RES ovarian; 99.1% with T-47D breast; 102% with BT-549 breast; 96.2% in the assay with MDA-MB-435 melanoma. The growth in the assay on SW-620 colon was 101%; in the assay on MCF7 breast, 86.2%; with HCT-116 colon, 98.7%; in the assay on HCC-2998 colon, 102%; in the assay on KM12 colon, 96.5%.

On to `CS(=O)(=O)c1nccc(-c2c(-c3ccc(F)c(OCc4ccccc4)c3)nc3sccn23)n1`, for which the growth was 16.6% in the assay on SR leukemia; 43.3% with RPMI-8226 leukemia; 99.6% with OVCAR-8 ovarian; 100% in the assay with OVCAR-5 ovarian; 104% in the assay with OVCAR-4 ovarian; 117% with SK-OV-3 ovarian. Besides, the growth with IGROV1 ovarian was 101%; with HS 578T breast, 91.3%; with NCI/ADR-RES ovarian, 99.9%; in the assay with T-47D breast, 18.5%; with BT-549 breast, -0.34% (active); in the assay on MDA-MB-435 melanoma, 101%. Besides, the growth was 100% in the assay on SW-620 colon; 16.5% in the assay with MCF7 breast; 38% in the assay with HCT-116 colon; 32.2% with HCC-2998 colon; 96.5% in the assay on KM12 colon.

For `COc1ccc(Cn2cc3c(c2-c2ccccc2)CCCc2cnoc2-3)cc1[N+](=O)[O-]`, the growth is 32.6% in the assay on SR leukemia; 59% in the assay on RPMI-8226 leukemia; 80.2% in the assay on OVCAR-8 ovarian; 93.4% with OVCAR-5 ovarian; 68.8% with OVCAR-4 ovarian; 74.8% with SK-OV-3 ovarian. The growth was 64% with IGROV1 ovarian; 64.3% in the assay with HS 578T breast; 42.5% with NCI/ADR-RES ovarian; 67.7% in the assay with T-47D breast; 81% in the assay with BT-549 breast; 1.77% (active) in the assay with MDA-MB-435 melanoma. Besides, the growth is 41.3% with SW-620 colon; 34.4% with MCF7 breast; 46.9% in the assay on HCT-116 colon; 85.7% in the assay on HCC-2998 colon; 49.4% with KM12 colon.

Turning to `N#C/C(=C\c1ccc(N2CCCCC2)cc1)C(=O)Nc1sc2c(c1C#N)CCC2`, the growth in the assay on SR leukemia is 97.6%; in the assay with RPMI-8226 leukemia, 69.3%; in the assay on OVCAR-8 ovarian it was 99.8%; in the assay with OVCAR-5 ovarian, 93.7%; in the assay on OVCAR-4 ovarian it was 84.5%; with SK-OV-3 ovarian, 96.6%. In addition, the growth in the assay on IGROV1 ovarian was 102%; in the assay on HS 578T breast it was 99.3%; in the assay on NCI/ADR-RES ovarian, 95.7%; in the assay with T-47D breast it was 97.7%; with BT-549 breast, 108%; with MDA-MB-435 melanoma it was 90%. The growth is 100% in the assay on SW-620 colon; 87.3% in the assay on MCF7 breast; 89.8% in the assay with HCT-116 colon; 105% in the assay with HCC-2998 colon; 96.5% in the assay on KM12 colon.

On to `CCOC(=O)/C(F)=C/C1CC1C1CCCCC1` (stereo not given), for which the growth was 111% in the assay with SR leukemia; 105% in the assay with RPMI-8226 leukemia; 109% with OVCAR-8 ovarian; 102% with OVCAR-5 ovarian; 107% in the assay with OVCAR-4 ovarian; 126% with SK-OV-3 ovarian. Moreover, the growth in the assay on IGROV1 ovarian was 110%; in the assay with HS 578T breast, 105%; in the assay with NCI/ADR-RES ovarian, 101%; in the assay with T-47D breast, 102%; in the assay with BT-549 breast it was 124%; in the assay on MDA-MB-435 melanoma, 102%. Besides, the growth in the assay on SW-620 colon is 101%; in the assay on MCF7 breast it was 92.2%; in the assay on HCT-116 colon it was 97.2%; in the assay with HCC-2998 colon, 107%; in the assay on KM12 colon, 104%.
